Results reported in PubChem BioAssay AID1159580 (chemical genetic matrix, 2015).
About 2,000 (36%) of roughly 5,500 compounds were called active. Another 18% or so got no clear call; they are omitted. No stated cut-off is given here; in the data, active means normalized growth mostly below about 0.91 (no sharp cut-off); inconclusive means no clear call, values can overlap the other calls; inactive means mostly above about 0.92. The list shows a part of the results.

Experiment: chemical genetic growth profiling, strain panel (AID 1159580);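 further: tested at 20 µM; growth read once vehicle control cultures reached saturation at 30 °C; 1 = growth at the plate median or of vehicle wells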
Conditions: growth OD

Measured: normalized growth

COc1ccc2c3c1OC1C(O)CC=C4C(C2)N(C)CCC431 (stereo unspecified)
inactive: S. cerevisiae deletion strains, locus YAL013W, strain DEP1, stronger effect = lower value 0.994 | S. cerevisiae deletion strains, locus YBR021W, strain FUR4, stronger effect = lower value 1.01 | S. cerevisiae deletion strains, locus YBR229C, strain ROT2, stronger effect = lower value 1.01 | S. cerevisiae deletion strains, locus YCL029C, strain bik1, stronger effect = lower value 1.03 | S. cerevisiae deletion strains, locus YDL035C, strain GPR1, stronger effect = lower value 1.01 | S. cerevisiae deletion strains, locus YDL074C, strain BRE1, stronger effect = lower value 1.04 | S. cerevisiae deletion strains, locus YDL101C, strain DUN1, stronger effect = lower value 1.03 | S. cerevisiae deletion strains, locus YDL134C, strain PPH21, stronger effect = lower value 1.01 | S. cerevisiae deletion strains, locus YDL185W, strain tfp1, stronger effect = lower value 1.02 | S. cerevisiae deletion strains, locus YDL192W, strain arf1, stronger effect = lower value 1.02 | S. cerevisiae deletion strains, locus YDR101C, strain arx1, stronger effect = lower value 1 | S. cerevisiae deletion strains, locus YDR150W, strain NUM1, stronger effect = lower value 1.02 | S. cerevisiae deletion strains, locus YDR162C, strain NBP2, stronger effect = lower value 1.01 | S. cerevisiae deletion strains, locus YDR318W, strain mcm21, stronger effect = lower value 1.02 | S. cerevisiae deletion strains, locus YDR388W, stronger effect = lower value 1 | S. cerevisiae deletion strains, locus YDR502C, strain sam2, stronger effect = lower value 1.01 | S. cerevisiae deletion strains, locus YEL061C, strain CIN8, stronger effect = lower value 1.01 | S. cerevisiae deletion strains, locus YER110C, stronger effect = lower value 1.02 | S. cerevisiae deletion strains, locus YER155C, strain BEM2, stronger effect = lower value 0.996 | S. cerevisiae deletion strains, locus YER167W, strain BCK2, stronger effect = lower value 1.03 | S. cerevisiae deletion strains, locus YGL078C, strain dbp3, stronger effect = lower value 1.01 | S. cerevisiae deletion strains, locus YGL086W, strain mad1, stronger effect = lower value 1.02 | S. cerevisiae deletion strains, locus YGL248W, strain PDE1, stronger effect = lower value 1.02 | S. cerevisiae deletion strains, locus YGR078C, strain PAC10, stronger effect = lower value 1.03 | S. cerevisiae deletion strains, locus YGR135W, strain pre9, stronger effect = lower value 1.01 | S. cerevisiae deletion strains, locus YGR229C, strain SMI1, stronger effect = lower value 0.993 | S. cerevisiae deletion strains, locus YGR252W, strain gcn5, stronger effect = lower value 1.02 | S. cerevisiae deletion strains, locus YHR030C, strain SLT2, stronger effect = lower value 1.01 | S. cerevisiae deletion strains, locus YHR079C, strain IRE1 (second series), stronger effect = lower value 1.02 | S. cerevisiae deletion strains, locus YHR094C, strain hxt1, stronger effect = lower value 1.01 | S. cerevisiae deletion strains, locus YHR129C, strain ARP1, stronger effect = lower value 1.01 | S. cerevisiae deletion strains, locus YHR200W, strain rpn10, stronger effect = lower value 1.01 | S. cerevisiae deletion strains, locus YIL066C, strain RNR3, stronger effect = lower value 1.01 | S. cerevisiae deletion strains, locus YIL073C, strain SPO22, stronger effect = lower value 1.1 | S. cerevisiae deletion strains, locus YIL125W, strain kgd1, stronger effect = lower value 1.01 | S. cerevisiae deletion strains, locus YIR030C, strain dcg1, stronger effect = lower value 1.02 | S. cerevisiae deletion strains, locus YJL095W, strain BCK1, stronger effect = lower value 1.03 | S. cerevisiae deletion strains, locus YJL134W, strain LCB3, stronger effect = lower value 1.01 | S. cerevisiae deletion strains, locus YJL168C, strain set2, stronger effect = lower value 1.02 | S. cerevisiae deletion strains, locus YJL187C, strain SWE1 (second series), stronger effect = lower value 1.02 | S. cerevisiae deletion strains, locus YJR043C, strain POL32, stronger effect = lower value 1.03 | S. cerevisiae deletion strains, locus YJR075W, strain HOC1, stronger effect = lower value 1.02 | S. cerevisiae deletion strains, locus YKL009W, strain mrt4, stronger effect = lower value 1.03 | S. cerevisiae deletion strains, locus YKL068W, stronger effect = lower value 1.01 | S. cerevisiae deletion strains, locus YKL085W, strain MDH1 (second series), stronger effect = lower value 1.01 | S. cerevisiae deletion strains, locus YKL085W, strain MDH1, stronger effect = lower value 1.01 | S. cerevisiae deletion strains, locus YKL190W, strain CNB1, stronger effect = lower value 1.01 | S. cerevisiae deletion strains, locus YKR001C, strain vps1, stronger effect = lower value 1.03 | S. cerevisiae deletion strains, locus YLR039C, strain RIC1, stronger effect = lower value 1.04 | S. cerevisiae deletion strains, locus YLR058C, strain SHM2, stronger effect = lower value 1.02 | S. cerevisiae deletion strains, locus YLR102C, strain apc9, stronger effect = lower value 1.01 | S. cerevisiae deletion strains, locus YLR262C, strain YPT6, stronger effect = lower value 1.05 | S. cerevisiae deletion strains, locus YLR268W, strain sec22, stronger effect = lower value 1.02 | S. cerevisiae deletion strains, locus YLR330W, strain CHS5, stronger effect = lower value 1.01 | S. cerevisiae deletion strains, locus YLR342W, strain FKS1 (second series), stronger effect = lower value 1.02 | S. cerevisiae deletion strains, locus YLR371W, strain rom2, stronger effect = lower value 1.01 | S. cerevisiae deletion strains, locus YLR418C, strain cdc73, stronger effect = lower value 1.02 | S. cerevisiae deletion strains, locus YML016C, strain PPZ1, stronger effect = lower value 1.02 | S. cerevisiae deletion strains, locus YML032C, strain rad52, stronger effect = lower value 1.02 | S. cerevisiae deletion strains, locus YML124C, strain tub3, stronger effect = lower value 1.02 | S. cerevisiae deletion strains, locus YMR078C, strain ctf18, stronger effect = lower value 1.03 | S. cerevisiae deletion strains, locus YMR223W, strain ubp8, stronger effect = lower value 1.03 | S. cerevisiae deletion strains, locus YMR263W, strain SAP30, stronger effect = lower value 1.02 | S. cerevisiae deletion strains, locus YMR307W, strain GAS1, stronger effect = lower value 0.962 | S. cerevisiae deletion strains, locus YNL067W, strain RPL9B, stronger effect = lower value 1.03 | S. cerevisiae deletion strains, locus YNL128W, strain TEP1, stronger effect = lower value 1.02 | S. cerevisiae deletion strains, locus YNL153C, strain GIM3, stronger effect = lower value 1.02 | S. cerevisiae deletion strains, locus YNL233W, strain BNI4, stronger effect = lower value 1.02 | S. cerevisiae deletion strains, locus YNL250W, strain rad50, stronger effect = lower value 1.03 | S. cerevisiae deletion strains, locus YNL271C, strain bni1, stronger effect = lower value 1.01 | S. cerevisiae deletion strains, locus YNL298W, strain CLA4, stronger effect = lower value 1.03 | S. cerevisiae deletion strains, locus YNL307C, strain MCK1, stronger effect = lower value 1.02 | S. cerevisiae deletion strains, locus YNL322C, strain KRE1, stronger effect = lower value 1.01 | S. cerevisiae deletion strains, locus YNR052C, strain pop2, stronger effect = lower value 1.02 | S. cerevisiae deletion strains, locus YOL006C, strain TOP1, stronger effect = lower value 1.1 | S. cerevisiae deletion strains, locus YOL012C, strain htz1 0.859 | S. cerevisiae deletion strains, locus YOL147C, strain pex11, stronger effect = lower value 1 | S. cerevisiae deletion strains, locus YOR061W, strain CKA2, stronger effect = lower value 1.02 | S. cerevisiae deletion strains, locus YOR069W, strain VPS5, stronger effect = lower value 1.01 | S. cerevisiae deletion strains, locus YOR136W, strain idh2, stronger effect = lower value 1.02 | S. cerevisiae deletion strains, locus YOR144C, strain elg1, stronger effect = lower value 1.02 | S. cerevisiae deletion strains, locus YOR184W, strain ser1, stronger effect = lower value 1.03 | S. cerevisiae deletion strains, locus YOR316C, strain cot1, stronger effect = lower value 1.02 | S. cerevisiae deletion strains, locus YPL055C, strain LGE1, stronger effect = lower value 1.03 | S. cerevisiae deletion strains, locus YPL241C, strain CIN2, stronger effect = lower value 1.01 | S. cerevisiae deletion strains, locus YPR119W, strain clb2, stronger effect = lower value 1 | S. cerevisiae deletion strains, locus YPR141C, strain kar3, stronger effect = lower value 1.01 | S. cerevisiae deletion strains, locus YPR163C, strain tif3, stronger effect = lower value 1.02 | S. cerevisiae deletion strains, locus YPR167C, strain met16, stronger effect = lower value 1.02 | S. cerevisiae deletion strains, strain wtn01, stronger effect = lower value 1.01 | S. cerevisiae strains, strain wild type, stronger effect = lower value 1
